Bioassay records deposited in PubChem by National Center for Advancing Translational Sciences (NCATS).
The sample as a whole holds a higher share of hits than the screen did.
TbPYK inhibitor – qHTS of Trypanosoma Brucei Inhibitors | pyruvate kinase (Trypanosoma brucei), Q57TT1 | TbPYK enzyme, Kinase-Glo Plus ATP luminescence, 45 min | Potency, µM (doses to about 76.8 µM), hits mostly inhibitors | 0.12% of 410,000 active | AID 624173, 2012; further: nearly all actives have a fitted effect of over 50% in size
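In this concentration-response screen, enzyme-free wells defined baseline while DMSO plates tracked drift. Each reaction combined TbPYK, substrate, compound and 130 uM ADP for 45 min at room temperature. Kinase-Glo Plus luminescence gave the signal.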
LmPK inh – qHTS Assay for Inhibitors of Leishmania Mexicana Pyruvate Kinase (LmPK). AID 1721, 2009. 0.37% of 290,000 active. Q27686. Potency, µM (doses to about 57.5 µM), hits mostly inhibitors. purified LmPK, Kinase-Glo ATP luminescence, 1 h
Target sequence (Q27686 whole entry, looked up): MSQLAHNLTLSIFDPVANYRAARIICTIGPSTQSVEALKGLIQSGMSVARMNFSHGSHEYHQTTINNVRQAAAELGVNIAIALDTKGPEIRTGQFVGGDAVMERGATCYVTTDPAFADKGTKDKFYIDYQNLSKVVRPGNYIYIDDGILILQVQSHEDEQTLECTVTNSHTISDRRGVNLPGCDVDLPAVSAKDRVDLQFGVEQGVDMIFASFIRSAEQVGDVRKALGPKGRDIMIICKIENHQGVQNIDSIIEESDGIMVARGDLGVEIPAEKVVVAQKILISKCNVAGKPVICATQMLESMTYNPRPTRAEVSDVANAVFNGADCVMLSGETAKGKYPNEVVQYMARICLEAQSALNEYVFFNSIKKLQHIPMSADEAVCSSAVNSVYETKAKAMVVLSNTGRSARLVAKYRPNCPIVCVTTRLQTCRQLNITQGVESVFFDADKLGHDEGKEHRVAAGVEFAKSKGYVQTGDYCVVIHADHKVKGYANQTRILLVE
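qHTS format; LmPK 0.1 nM; substrates PEP 0.5 mM and ADP 0.1 mM. One-hour room-temperature incubation, then coupled luciferase luminescence; 0.5 nM enzyme wells mark activation.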
RE007 growth inh – qHTS Assay for Inhibitors of the HIV-1 protein Vpr | 0.21% of 360,000 active | Potency, µM (doses to about 92.2 µM), hits mostly inhibitors | AID 651644, 2012 | S. pombe RE007 Vpr strain, BacTiter-Glo ATP luminescence, 24 h; active means well fitted falling curve with a large enough effect; inconclusive means small, poorly fitted or top-dose-only effect; inactive means no such curve, though single readings can be large or run the other way; further: nearly all actives have a fitted effect of over 50% in size
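Fission yeast RE007 carrying one integrated HIV-1 vpr copy, seeded at OD 0.01 in PMG+AL medium with 23 nL pinned compound. Grown 24 h at 30 degrees; viability read by BacTiter-Glo luminescence after 5 min.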
Shiga toxin inh – A qHTS for Small Molecule Inhibitors of Shiga Toxin | Vero cells, Shiga toxin protein synthesis inhibition reporter | inhibition, % at 38.7 µM | 9.2% of 290,000 active | AID 2315, 2010; in the data active means inhibition mostly above about 28%, no sharp cut-off; inactive means mostly below about 43%
Giardia FBPA inh – qHTS Assay for Inhibitors of Fructose-1,6-bisphosphate Aldolase from Giardia Lamblia. purified Giardia FBPA. A8B2U2. 0.71% of 290,000 active. Potency, µM (doses to about 59.6 µM), usual class: inhibitors; further: nearly all actives have a fitted effect of over 55% in size
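Giardia FBPA (40 nM reagent) was preincubated 10 min at RT with compound (up to 57.5 uM final), then substrate plus GAPDH/TPI/NAD/arsenate coupling system with diaphorase/resazurin was added; resorufin fluorescence (525/598 nm) was read after 20 min.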
CHX counter – Cycloheximide Counterscreen for Small Molecule Inhibitors of Shiga Toxin; AID 2314, 2010; 12% of 300,000 active; max response, %; cell reporter, cycloheximide protein synthesis inhibition counterscreen; in the data active means max response mostly above about 13%, no sharp cut-off; inactive means mostly below about 14%; further: read at 38.3 µM for the half of the compounds with a filed dose
A number is an active result; i = inactive; ? = inconclusive; nt = not tested or not shown; [ ] = remark or other dose. Unless noted, the call rests on the fitted dose curve; in most records, active means well fitted curve in the direction sought with a large enough effect; inconclusive means small, poorly fitted or top-dose-only effect, or another doubt; inactive means no such curve, though single readings can be large; an effect the other way counts as inactive or inconclusive.

SMILES	TbPYK inhibitor	LmPK inh	RE007 growth inh	Shiga toxin inh	Giardia FBPA inh	CHX counter
CCc1c(C)sc(NC(=O)CN2CCN(C(=O)c3ccco3)CC2)c1C(=O)OC	i	i	i	i	nt	16
CC(=O)c1ccc(NC(=O)c2noc3c2CSc2ccccc2-3)cc1	i	nt	nt	nt	nt	nt
O=C(Nc1ncc(Cc2ccccc2)s1)C1CCCO1 (configuration not stated)	i	i	i	63	i	34
O=c1c2sc3ccccc3c2n(Cc2ccc(F)cc2)c(=O)n1Cc1ccco1	i	nt	nt	nt	nt	nt
Cc1cccc(OC(=O)c2cc(-c3ccc4c(c3)OCCO4)on2)c1	i	nt	nt	nt	nt	nt
CC(C)C(=O)Nc1ccc(N2CCCC2)c(Cl)c1	i	i	i	i	i	43.7
COc1ccc2c(c1)OC(C)(C)C(c1ccccc1)C2c1ccc(OCCN2CCCC2)cc1 (configuration not stated)	i	nt	nt	nt	nt	nt
Cc1nnc(SCC(=O)Nc2cc(-c3cc(C)c(C)cc3C)nn2-c2ccccc2)s1	i	i	i	i	i	i
CC(Sc1nncn1C)C(=O)Nc1ccc2ccccc2c1 (configuration not stated)	i	nt	i	nt	nt	nt
O=C(Nc1ccc(F)cc1)c1ccc(CSc2ccc(Cl)cc2)o1	i	i	i	i	i	i
O=C(N/N=C/C1CCCCC1)c1cc(Cl)ccc1O	i	i	?	45	i	i
c1cnc2c(OCc3cn4cccnc4n3)cccc2c1	i	i	i	i	i	28
Cc1nc2ccc(NC(=O)COc3ccccc3F)cc2s1	i	i	i	72.1	i	30.9
COC(=O)c1ccc(COc2ccc(/C=N/O)cc2OC)o1	i	i	i	71.0	i	20.3
Cc1cc(Br)c(OCC(=O)NN)c2c1CCC2	i	i	i	i	i	i
O=C(CSc1ncnc2sc3c(c12)CCCC3)c1ccccc1	i	i	i	i	i	i
COc1ccccc1C(=O)Nc1ccc(NC(=O)c2cccs2)cc1	i	nt	nt	nt	nt	nt
CCN(CC)CCOC(=O)c1c(C)oc2ccc(OC)cc12	i	i	i	61	i	i
COc1ccc(C2CC(=O)N(C)c3ccccc3S2)cc1OC (configuration not stated)	i	i[11.5 µM]	i	149.1	i	56.7
CCCCC/C=C\C\C=C/C=C/C=C/[C@@H](SCC(NC(C)=O)C(=O)O)[C@@H](O)CCCC(=O)O (some centres not stated)	nt	nt	nt	nt	i	nt
CC(=O)Nc1ccc(NC(=S)NC(=O)c2ccc(C(C)(C)C)cc2)cc1	i	nt	nt	nt	nt	nt
Nc1nc(-c2ccc3c(c2)NC(=O)CO3)cs1	i	i	i	i	i	i
C/C(=N\Nc1cccc(C(F)(F)F)c1)c1ccc(O)cc1	i	i	i	50.5	i	i
COc1ccc(C(=O)[C@H]2[C@H]3C(=O)N(c4ccc(C)cc4)C(=O)[C@H]3C3C=CC=NN32)cc1 (some centres not stated)	i	i	i	i	?	18.8
CCOc1ccc(NC(=O)Nc2ccon2)cc1	i	i	i	57.5	i	38.6
SMILES	TbPYK inhibitor	LmPK inh	RE007 growth inh	Shiga toxin inh	Giardia FBPA inh	CHX counter
Cc1ccccc1Nc1nc(N)nc(CCl)n1	i	i	i	52	i	34
COc1cc(NC(=O)c2ccccc2)cc(OC)c1	i	i	i	i	i	29.9
Cc1ccc2oc(-c3cccc(NC(=O)c4ccc(Br)o4)c3C)nc2c1	i	i	i	70	i	66
CC(C)OCCCN1CC(=O)N2C(c3ccccc3)c3[nH]c4ccccc4c3C[C@H]2C1=O (some centres not stated)	i	i	i	55.8	i	20.9
C[C@@H]1COC(=O)[C@@H](Cc2ccc(F)cc2)C/C=C\C[C@@H](CC(=O)N(CCO)Cc2ccccc2)C(=O)N1	i	nt	i	nt	nt	nt
CC(=O)Nc1cccc(-c2cn3cccnc3n2)c1	i	nt	nt	nt	nt	nt
